Several values for one entry are separate records, joined by “and”; a condition that tells them apart may be missing. Equal entries are not always repeated. Out of some 300,000 compounds screened, about 480 (0.16%) were called active.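 How the source made its calls: active means inhibition over 29.93%, a cutoff 3 SD above the screen mean, later confirmed by dose response; inconclusive means inhibition over 29.93% but no dose response follow-up; inactive means inhibition at most 29.93% or unconfirmed.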 These entries were drawn from the full list. Measured potencies and affinities stand elsewhere.
Assay: inhibitors of PhoP regulon expression, primary screen, Salmonella Typhimurium, GFP reporter (AID 1863);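 further: 0% = low Mg2+ inducing control and 100% = high Mg2+ repressing control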
Conditions: S. Typhimurium PhoP-regulated promoter GFP reporter, 4 h; at 50 µM; hits give high values

inhibition, inactive:
Cc1ccc(S(=O)(=O)N2CC(=NN=C(N)N)C2)cc1 6.04%
NC(N)=NN=C1CCC(c2ccccc2)CC1 (stereo not given) -4.95%
COc1ccc(/C=N/NC(=O)c2ccc(COc3ccccc3Cl)o2)cc1 2.77%
CC(=O)Nc1ccc(Nc2nnc(-c3ccc(C)c(S(N)(=O)=O)c3)c3ccccc23)cc1 -2.89%
CC(C)(C)C1=CC(=O)C(N2CCOCC2)=CC1=O -2.73%
CC1=C(C)C(=O)C(N2CCOCC2)=CC1=O -8.01%
CC(NC(=O)COc1ccc(Oc2ccccc2)cc1)C(=O)O (stereo not given) -6.64%
CC(=O)c1cccc(NC(=O)Nc2ccccc2)c1 4.67%
CN1CCN(C(c2cccnc2)c2ccc3cccnc3c2O)CC1 (stereo not given) -7.68%
COc1ccc(C(NC(C)=O)c2cc(Cl)c3cccnc3c2O)cc1OC (stereo not given) 3%
CCC(=O)NC(c1ccc(OC)cc1)c1cc(Cl)c2cccnc2c1O (stereo not given) 2.08%
CN1CCN(C(c2ccc(C(F)(F)F)cc2)c2ccc3cccnc3c2O)CC1 (stereo not given) 0.72%
CCOC(=O)N1CCN(S(=O)(=O)c2cccc3cccnc23)CC1 -11%
O=C(NC(c1ccc(Cl)cc1)c1cc(Cl)c2cccnc2c1O)c1cccnc1 (stereo not given) 6.03%
Oc1c(C(c2ccc(Cl)cc2)N2CCCC2)cc(Cl)c2cccnc12 (stereo not given) 4.49%
OCCN1CCN(C(c2cccs2)c2ccc3cccnc3c2O)CC1 (stereo not given) -47.6%
CCC(c1nnnn1C(C)(C)CC)N(CCCN1CCOCC1)Cc1cc2cccc(C)c2[nH]c1=O (stereo not given) 1.45%
CCn1nc(C)c(/C=N/NC(=O)Cn2nc(C)cc2C)c1C -4.2%
CCCCNC(=O)c1cc(-c2ccc(OC)c(OC)c2)on1 3.01%
Cc1c(C#N)c(N)nc2c3c(sc12)NC(=O)CC3c1ccccc1 (stereo not given) -5.65%
COc1cccc(NC(=O)c2cc([N+](=O)[O-])ccc2NCc2cccnc2)c1 -4.37%
CCOC(=O)c1cn(CC(=O)Nc2cccc(F)c2)nn1 -11.4%
O=C(Cn1c(C(=O)O)cc2ccccc21)c1ccccc1 -2.79%
Cc1ccc(N2C(=O)N(CC(=O)N3CCOCC3)C(=O)C2C)cc1 (stereo not given) 2.04%
COC(C(=O)Nc1ccnn1C1CCN(C(=O)c2ccc(C)cc2)CC1)c1ccccc1 (stereo not given) 5.45%
O=S1(=O)CCOC[C@H](CC2CCCCC2)N1Cc1cccc(C(F)(F)F)c1 9.84%
CC(=O)NC(c1ccccc1)c1cc(Cl)c2cccnc2c1O (stereo not given) 18.9%
CC(=O)NC(c1ccc(C)cc1)c1cc(Cl)c2cccnc2c1O (stereo not given) -1.88%
CCC(=O)NC(c1cccs1)c1cc(Cl)c2cccnc2c1O (stereo not given) 14.8%
O=C(NC(c1ccccc1)c1cc(Cl)c2cccnc2c1O)c1cccnc1 (stereo not given) -10.8%
CCOc1ccc(C(Nc2cccnc2)c2cc(Cl)c3cccnc3c2O)cc1 (stereo not given) 3.11%
COc1ccc(C(NC(C)=O)c2cc(Cl)c3cccnc3c2O)cc1 (stereo not given) 5.56%
Oc1c(C(c2ccccn2)N2CCC(Cc3ccccc3)CC2)cc(Cl)c2cccnc12 (stereo not given) -3.77%
CCCc1cc(=O)[nH]c(SCC(=O)Nc2ccc(Br)cc2)n1 -7.86%
CC1CCN(S(=O)(=O)c2ccc3c(c2)c(=O)c(C(=O)NCc2ccccc2Cl)cn3C)CC1 5.92%
Cc1ccc(/C=C/C(=O)c2ccccc(=O)c2O)c(C)c1 7.66%
O=C(/C=C/c1ccccc1Cl)c1ccc[nH]1 11.1%
O=C(/C=C/c1ccc(O)c(O)c1)c1ccccc1O -12%
O=C(/C=C/c1ccccc1Cl)c1ccc(O)cc1 2.4%
Cc1cccc(/C=C/C(=O)c2cc(Br)ccc(=O)c2O)c1 23.4%
Cc1ccc2occ(/C=C/C(=O)c3ccccc3O)c(=O)c2c1 1.62%
C=CCNC(=O)CSc1nnc(-c2ccccn2)n1Cc1ccccc1 7.3%
CCOC(=O)c1ccc(NC(=O)c2ccccc2N(C)S(=O)(=O)c2ccccc2)cc1 1.33%
Cc1ncc(CSCC(=O)Nc2cc(C(F)(F)F)ccc2Cl)c(CO)c1O 3.52%
C=C1CCC(OC(C)=O)C2(C)CCC3C(C)C(=O)OC3C12O (stereo not given) 5.69%
COc1ccc(CN(CCN(C)C)c2ccccn2)cc1 5.26% and 0.005%
CC[N+](C)(C)CCN(Cc1ccc(Cl)cc1)c1ccccn1 1.17%
Cc1cccc(CCNC(=O)CN(C)S(=O)(=O)c2ccc3c(c2)c(=O)n(C)c(=O)n3C)c1 10.3%
Cc1ccc(N2C(=O)N(Cc3ccccc3C)c3ccccc3S2(=O)=O)cc1 3.76%
Oc1ccc(F)c2cccnc12 -2.12%
Cc1ccc(N=Nc2ccc(O)c3ncccc23)cc1 0.67%
O=C(N/N=C/c1ccc(O)c2ncccc12)c1cccc(Br)c1 -1.53%
Cc1ccccc1N=Nc1ccc(O)c2ncccc12 -2.25%
CN(c1ccc(C(=O)Nc2ccccc2C(=O)N2CCCC2)cc1)S(C)(=O)=O 1.89%
CCn1c(C(=O)O)c(CC(=O)Nc2ccccc2OC)c2ccccc21 -3.77%
CCC/C=C1/CCCOC(C(=O)NCc2ccccn2)(C(F)(F)F)C1 (stereo not given) 4.57%
COC(=O)c1ccccc1NC(=O)Nc1ncccc1C 8.31%
C=CCn1c(-c2sc3nc(C)cc(C)c3c2N)n[nH]c1=S 1.92%
CN(Cc1ccccc1)S(=O)(=O)c1ccc(Cl)c(C(=O)NCCc2ccccn2)c1 -2.89%
Cc1ccc(S(=O)(=O)NC(=O)NCc2ccc(F)cc2)cc1 -2.51%
COc1ccc(-c2nnc(SCC(=O)NC(=O)NCc3ccccc3)o2)cc1 2.48%
CCCc1cc(=O)oc2cc(C)cc(OCC(=O)NCCCN3CCCC3=O)c12 -4.85%
Cn1nnnc1SCc1nc2ccccc2s1 -6.44%
COc1c(C(=O)Nc2ccc(CN3CCOCC3)cc2)cc2ccccc2c1Br 2.69%
C[C@H]1[C@H](NC(=O)C(=NOC(C)(C)C(=O)O)c2csc(N)n2)C(=O)N1S(=O)(=O)O -6.02%
CN(C)CCn1nnnc1SCC1=C(C(=O)O)N2C(=O)[C@@H](NC(=O)Cc3csc(N)n3)[C@H]2SC1 2.16%
CC1=C(C(=O)O)N2C(=O)C(NC(=O)c3ccn(C)n3)C2SC1 (stereo not given) 5.21%
C=CC1=C(C(=O)O)N2C(=O)C(NC(=O)Cc3ccccc3)C2SC1 (stereo not given) -2.7%
COC(c1ccccc1)(c1ccccc1)C(Oc1nccc(C)n1)C(=O)O (stereo not given) -3.3%
COc1cccc(C(=O)Nc2cnc(NC(=O)c3ccco3)cc2C)c1 12.2%
C=CCN=C(NC#N)SCC(=O)c1cccc(OC)c1 -4.71%
O=C(NCCCn1ccnc1)/C(=C\c1ccc(Br)cc1)NC(=O)c1ccccc1F -5.42%
COc1cc(O)c(C(CC(=O)N2CCOCC2)c2cc(OC)c(OC)c(OC)c2)c(OC)c1 (stereo not given) -0.44%
CO[C@H]1C=CO[C@@]2(C)Oc3c(C)c(O)c4c(O)c(c(C=NN5CCN(C6CCCC6)CC5)c(O)c4c3C2=O)NC(=O)C(C)=CC=C[C@H](C)[C@H](O)[C@@H](C)[C@@H](O)[C@@H](C)[C@H](OC(C)=O)[C@@H]1C -1.76%
CO[C@H]1C=CO[C@@]2(C)Oc3c(C)c(O)c4c(O)c(c5c(c4c3C2=O)NC2(CCN(CC(C)C)CC2)N=5)=NC(=O)C(C)=CC=C[C@H](C)[C@H](O)[C@@H](C)[C@@H](O)[C@@H](C)[C@H](OC(C)=O)[C@@H]1C -10.1%
COc1ccccc1CNC(=O)C(=O)NCC1OCCN1C(=O)c1cccs1 (stereo not given) -7.58%
CCOc1ncccc1C(=O)NCCCSc1ccccc1 4.02%
COc1ccc(Cl)cc1/C=C(\C#N)C(N)=O -5.64%
Cc1ccnc(SCCn2c(N3CCCCC3)nc3c2c(=O)[nH]c(=O)n3C)n1 2.87%
CC(=O)Nc1ccc(S(=O)(=O)NCc2cc(=O)n(C)c(=O)n2C)cc1 1.8%
CCOc1cc(C2/C(=C(/O)c3ccc(OC(C)C)cc3)C(=O)C(=O)N2CCCOC)ccc1O (stereo not given) -4.64%
CCc1cc2c3c(c1)/C(=C1/SC(N)=NC1=O)C(=O)N3C(C)(C)C=C2C 2.08%
Cc1cc(C)cc(CN2C(=O)NC3(CCCCCC3)C2=O)c1 -9.68%
Oc1ccccc1CNCc1ccccc1 4.46%
CC(NCc1ccccc1O)c1ccccc1 (stereo not given) -3.45%
CN(C)S(=O)(=O)c1cccc(NC(=O)c2ccc(S(=O)(=O)N3CCCC3)cc2)c1 -7.11%
CC(C)OCCCNc1nc2c(-c3ccccc3)nnn2c2ccccc12 -3.07%
COc1cc(NC(=O)Cn2cnc(S(=O)(=O)N3CCC(C)CC3)c2)cc(OC)c1OC -7.04%
CC[C@H]1OC(=O)[C@H](C)[C@@H](O[C@H]2C[C@@](C)(OC)[C@@H](O)[C@H](C)O2)[C@H](C)[C@@H](O[C@@H]2O[C@H](C)C[C@H](N(C)C)[C@H]2O)[C@](C)(O)C[C@@H](C)C(=O)[C@H](C)[C@@H](O)[C@]1(C)O 6.93%
CC[C@H]1OC(=O)[C@H](C)[C@@H](O[C@H]2C[C@@](C)(OC)[C@@H](O)[C@H](C)O2)[C@H](C)[C@@H](O[C@@H]2O[C@H](C)C[C@H](N(C)C)[C@H]2O)[C@](C)(O)C[C@@H](C)C(=NOCOCCOC)[C@H](C)[C@@H](O)[C@]1(C)O 2.91%
